# Paper PMC7862700, “An all-to-all approach to the identification of sequence-specific readers for epigenetic DNA modifications on cytosine”
# Key:
# Assay in all cases: DAPPL (digital affinity profiling via proximity ligation, sequencing); 10 mM Tris-HCl pH 7.5, 50 mM NaCl, 1 mM DTT, 4% glycerol, room temperature, 30 min; GST-TFs on glutathione beads, 16-mer random dsDNA library, 0.1% formaldehyde crosslink after washing; high values mean tight binding
# ELK1 = target: T1, ELK1 (Homo sapiens, UniProt P19419 1-428); conditions: protein: recombinant; tags: N-terminal GST; dsDNA, one strand shown
# T1 sequence: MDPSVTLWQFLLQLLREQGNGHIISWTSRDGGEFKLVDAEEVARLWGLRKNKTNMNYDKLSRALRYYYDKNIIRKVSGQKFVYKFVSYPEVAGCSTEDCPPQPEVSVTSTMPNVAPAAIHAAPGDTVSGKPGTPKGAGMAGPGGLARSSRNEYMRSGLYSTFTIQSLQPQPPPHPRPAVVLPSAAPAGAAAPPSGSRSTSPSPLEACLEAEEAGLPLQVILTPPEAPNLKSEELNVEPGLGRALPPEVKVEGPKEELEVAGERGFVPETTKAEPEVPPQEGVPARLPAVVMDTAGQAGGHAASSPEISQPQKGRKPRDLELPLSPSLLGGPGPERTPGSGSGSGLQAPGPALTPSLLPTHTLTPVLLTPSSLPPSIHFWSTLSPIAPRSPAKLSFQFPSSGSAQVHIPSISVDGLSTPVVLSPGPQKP
# Procedure, shortened: (§1)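 Binding signal is each hexamer's read frequency for a factor divided by its frequency in the tag-only sample. The factors were GST-fused human transcription factors from yeast, captured on glutathione beads, DNA-barcoded and pooled with that sample. Pools were incubated with 200 nmole of a random double-stranded 16-mer DNA library in Tris/NaCl/DTT/glycerol buffer at room temperature for 30 min, then washed, crosslinked with 0.1% formaldehyde, proximity-ligated with BsaI/T4 ligase (1 h, 37 °C), PCR-amplified and sequenced on an Illumina NextSeq500.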
# ERG = target: T2, ERG (Homo sapiens, UniProt P11308 1-479); conditions: protein: recombinant; tags: N-terminal GST; dsDNA, one strand shown
# T2 sequence: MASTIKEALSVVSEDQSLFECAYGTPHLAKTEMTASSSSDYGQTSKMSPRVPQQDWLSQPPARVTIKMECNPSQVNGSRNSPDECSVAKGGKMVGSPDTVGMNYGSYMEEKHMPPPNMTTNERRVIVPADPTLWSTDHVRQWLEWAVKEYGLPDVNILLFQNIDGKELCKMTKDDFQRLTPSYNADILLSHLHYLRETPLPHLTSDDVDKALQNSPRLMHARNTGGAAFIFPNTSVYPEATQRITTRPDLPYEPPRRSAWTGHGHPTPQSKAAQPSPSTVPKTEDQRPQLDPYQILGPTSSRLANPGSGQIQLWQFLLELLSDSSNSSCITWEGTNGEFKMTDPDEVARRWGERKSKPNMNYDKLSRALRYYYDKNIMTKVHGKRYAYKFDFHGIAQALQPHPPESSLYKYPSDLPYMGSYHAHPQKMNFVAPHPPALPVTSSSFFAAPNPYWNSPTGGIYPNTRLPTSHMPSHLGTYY
# Procedure, shortened: as §1
# EHF = target: T3, EHF (Homo sapiens, UniProt Q9NZC4 1-300); conditions: protein: recombinant; tags: N-terminal GST; dsDNA, one strand shown
# T3 sequence: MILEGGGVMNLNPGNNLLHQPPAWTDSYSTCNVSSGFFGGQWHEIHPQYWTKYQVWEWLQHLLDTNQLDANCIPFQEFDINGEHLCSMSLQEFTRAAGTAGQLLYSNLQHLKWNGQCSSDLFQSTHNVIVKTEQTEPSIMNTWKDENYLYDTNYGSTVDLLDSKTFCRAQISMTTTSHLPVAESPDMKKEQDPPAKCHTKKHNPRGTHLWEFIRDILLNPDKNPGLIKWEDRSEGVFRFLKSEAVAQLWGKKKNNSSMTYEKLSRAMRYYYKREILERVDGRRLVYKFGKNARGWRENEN
# Procedure, shortened: as §1
# SPI1 = SPI1 (Homo sapiens, UniProt P17947 1-270); conditions: protein: recombinant; tags: N-terminal GST; dsDNA, one strand shown
# Procedure, shortened: as §1
# ELK3 = target: T4, ELK3 (Homo sapiens, UniProt P41970 1-407); conditions: protein: recombinant; tags: N-terminal GST; dsDNA, one strand shown
# T4 sequence: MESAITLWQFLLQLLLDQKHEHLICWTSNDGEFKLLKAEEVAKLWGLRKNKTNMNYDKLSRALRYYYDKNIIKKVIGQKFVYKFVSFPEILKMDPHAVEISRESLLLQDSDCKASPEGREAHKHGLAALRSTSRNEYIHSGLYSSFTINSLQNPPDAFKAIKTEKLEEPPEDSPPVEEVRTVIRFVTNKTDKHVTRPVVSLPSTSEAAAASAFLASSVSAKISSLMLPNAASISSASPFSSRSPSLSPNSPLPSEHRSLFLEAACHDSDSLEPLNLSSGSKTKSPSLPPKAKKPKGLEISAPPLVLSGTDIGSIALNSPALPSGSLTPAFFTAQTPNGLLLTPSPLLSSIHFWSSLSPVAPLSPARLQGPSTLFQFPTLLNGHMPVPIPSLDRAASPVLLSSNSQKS
# Procedure, shortened: as §1
# HSF1 = HSF1 (Homo sapiens, UniProt Q00613 1-529); conditions: protein: recombinant; tags: N-terminal GST; chain copies: 3; dsDNA, one strand shown
# Chain of HSF1 (Q00613 whole entry): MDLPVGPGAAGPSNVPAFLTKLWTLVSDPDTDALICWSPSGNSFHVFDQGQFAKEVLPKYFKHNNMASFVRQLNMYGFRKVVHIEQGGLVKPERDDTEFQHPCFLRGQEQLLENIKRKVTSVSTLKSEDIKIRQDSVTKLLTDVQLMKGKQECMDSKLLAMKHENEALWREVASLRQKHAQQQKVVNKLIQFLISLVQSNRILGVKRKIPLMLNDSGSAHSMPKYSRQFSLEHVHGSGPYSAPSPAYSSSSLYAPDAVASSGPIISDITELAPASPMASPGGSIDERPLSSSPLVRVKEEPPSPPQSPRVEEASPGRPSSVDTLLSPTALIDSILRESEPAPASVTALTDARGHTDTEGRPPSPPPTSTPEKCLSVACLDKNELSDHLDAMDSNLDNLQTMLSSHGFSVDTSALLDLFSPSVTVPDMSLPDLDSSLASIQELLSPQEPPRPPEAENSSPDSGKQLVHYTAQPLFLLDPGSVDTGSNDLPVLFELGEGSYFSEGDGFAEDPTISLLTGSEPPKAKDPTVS
# Procedure, shortened: as §1
# SPIC = target: T5, SPIC (Homo sapiens, UniProt Q8N5J4 1-248); conditions: protein: recombinant; tags: N-terminal GST; dsDNA, one strand shown
# T5 sequence: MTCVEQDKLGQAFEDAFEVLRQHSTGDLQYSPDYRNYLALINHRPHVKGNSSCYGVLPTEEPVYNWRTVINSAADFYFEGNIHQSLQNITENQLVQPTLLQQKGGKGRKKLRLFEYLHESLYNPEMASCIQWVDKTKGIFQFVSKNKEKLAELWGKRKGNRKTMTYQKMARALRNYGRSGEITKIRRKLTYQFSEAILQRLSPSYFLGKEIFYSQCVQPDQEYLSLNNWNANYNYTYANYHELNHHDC
# Procedure, shortened: as §1
# ELF4 = ELF4 (Homo sapiens, UniProt Q99607 1-663); conditions: protein: recombinant; tags: N-terminal GST; dsDNA, one strand shown
# Chain of ELF4 (Q99607 whole entry): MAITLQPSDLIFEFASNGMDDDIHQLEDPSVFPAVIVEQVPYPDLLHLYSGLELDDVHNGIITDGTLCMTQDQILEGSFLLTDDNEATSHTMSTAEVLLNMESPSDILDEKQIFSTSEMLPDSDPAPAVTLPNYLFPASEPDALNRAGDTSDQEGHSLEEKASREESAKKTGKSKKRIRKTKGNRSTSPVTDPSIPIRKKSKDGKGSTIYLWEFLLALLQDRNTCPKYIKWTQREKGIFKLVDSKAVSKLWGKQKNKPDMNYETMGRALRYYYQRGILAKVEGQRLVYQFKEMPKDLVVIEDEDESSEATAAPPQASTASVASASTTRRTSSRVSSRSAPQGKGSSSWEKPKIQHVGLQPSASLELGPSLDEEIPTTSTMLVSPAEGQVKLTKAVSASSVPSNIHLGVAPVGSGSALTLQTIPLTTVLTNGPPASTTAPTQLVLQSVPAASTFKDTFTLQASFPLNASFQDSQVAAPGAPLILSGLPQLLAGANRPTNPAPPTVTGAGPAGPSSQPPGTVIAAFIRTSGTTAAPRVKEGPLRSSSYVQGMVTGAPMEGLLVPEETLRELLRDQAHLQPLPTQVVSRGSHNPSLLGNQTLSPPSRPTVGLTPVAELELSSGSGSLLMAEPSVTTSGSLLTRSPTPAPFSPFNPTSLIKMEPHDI
# Procedure, shortened: as §1
# ETV2 = target: T6, ETV2 (Homo sapiens, UniProt O00321 1-342); conditions: protein: recombinant; tags: N-terminal GST; dsDNA, one strand shown
# T6 sequence: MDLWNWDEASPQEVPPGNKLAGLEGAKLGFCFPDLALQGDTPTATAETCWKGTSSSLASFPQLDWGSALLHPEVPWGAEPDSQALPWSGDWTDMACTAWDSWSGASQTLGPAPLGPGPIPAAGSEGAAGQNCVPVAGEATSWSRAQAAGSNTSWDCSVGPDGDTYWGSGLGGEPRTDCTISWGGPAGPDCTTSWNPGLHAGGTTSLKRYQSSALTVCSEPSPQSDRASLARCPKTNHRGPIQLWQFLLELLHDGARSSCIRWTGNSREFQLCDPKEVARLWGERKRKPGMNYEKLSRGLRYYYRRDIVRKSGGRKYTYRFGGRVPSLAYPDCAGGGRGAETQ
# Procedure, shortened: as §1
# ELF3 = target: T7, ELF3 (Homo sapiens, UniProt P78545 1-371); conditions: protein: recombinant; tags: N-terminal GST; dsDNA, one strand shown
# T7 sequence: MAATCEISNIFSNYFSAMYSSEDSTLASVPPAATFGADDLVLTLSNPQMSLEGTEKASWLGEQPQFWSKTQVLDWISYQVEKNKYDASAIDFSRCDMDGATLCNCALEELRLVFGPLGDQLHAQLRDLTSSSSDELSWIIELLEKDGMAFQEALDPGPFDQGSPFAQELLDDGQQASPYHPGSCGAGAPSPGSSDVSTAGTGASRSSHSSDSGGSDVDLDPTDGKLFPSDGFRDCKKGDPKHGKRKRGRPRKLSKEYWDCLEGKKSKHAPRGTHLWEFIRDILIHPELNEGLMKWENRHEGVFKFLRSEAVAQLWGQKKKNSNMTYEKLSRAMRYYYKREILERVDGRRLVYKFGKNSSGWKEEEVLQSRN
# Procedure, shortened: as §1
# CRX = CRX (Homo sapiens, UniProt O43186 1-299); conditions: protein: recombinant; tags: N-terminal GST; dsDNA, one strand shown
# Chain of CRX (O43186 whole entry): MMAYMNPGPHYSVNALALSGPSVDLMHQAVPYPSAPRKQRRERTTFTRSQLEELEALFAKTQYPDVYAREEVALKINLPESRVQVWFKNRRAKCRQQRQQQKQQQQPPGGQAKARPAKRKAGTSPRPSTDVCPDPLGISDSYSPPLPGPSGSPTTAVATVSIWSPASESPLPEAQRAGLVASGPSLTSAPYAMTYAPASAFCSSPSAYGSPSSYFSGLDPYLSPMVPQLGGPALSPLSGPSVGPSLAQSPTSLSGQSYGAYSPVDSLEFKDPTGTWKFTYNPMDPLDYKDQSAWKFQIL
# Procedure, shortened: as §1
# ETV1 = ETV1 (Homo sapiens, UniProt P50549 1-477); conditions: protein: recombinant; tags: N-terminal GST; dsDNA, one strand shown
# Chain of ETV1 (P50549 whole entry): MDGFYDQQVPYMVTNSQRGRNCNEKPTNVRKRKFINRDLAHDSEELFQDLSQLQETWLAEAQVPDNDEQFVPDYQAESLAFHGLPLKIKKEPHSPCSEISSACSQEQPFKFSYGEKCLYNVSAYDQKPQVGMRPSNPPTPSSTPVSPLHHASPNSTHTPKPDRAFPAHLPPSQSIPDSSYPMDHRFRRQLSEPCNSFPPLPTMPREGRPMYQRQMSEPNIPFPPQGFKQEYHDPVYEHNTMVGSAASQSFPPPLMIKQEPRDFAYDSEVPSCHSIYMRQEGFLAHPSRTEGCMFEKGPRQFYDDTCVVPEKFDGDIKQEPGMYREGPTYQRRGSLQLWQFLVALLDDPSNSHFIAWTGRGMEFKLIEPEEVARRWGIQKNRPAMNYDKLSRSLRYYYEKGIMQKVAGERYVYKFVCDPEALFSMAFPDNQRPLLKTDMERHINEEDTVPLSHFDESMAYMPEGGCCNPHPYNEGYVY
# Procedure, shortened: as §1
# ETV3L = target: T8, ETV3L (Homo sapiens, UniProt Q6ZN32 1-361); conditions: protein: recombinant; tags: N-terminal GST; dsDNA, one strand shown
# T8 sequence: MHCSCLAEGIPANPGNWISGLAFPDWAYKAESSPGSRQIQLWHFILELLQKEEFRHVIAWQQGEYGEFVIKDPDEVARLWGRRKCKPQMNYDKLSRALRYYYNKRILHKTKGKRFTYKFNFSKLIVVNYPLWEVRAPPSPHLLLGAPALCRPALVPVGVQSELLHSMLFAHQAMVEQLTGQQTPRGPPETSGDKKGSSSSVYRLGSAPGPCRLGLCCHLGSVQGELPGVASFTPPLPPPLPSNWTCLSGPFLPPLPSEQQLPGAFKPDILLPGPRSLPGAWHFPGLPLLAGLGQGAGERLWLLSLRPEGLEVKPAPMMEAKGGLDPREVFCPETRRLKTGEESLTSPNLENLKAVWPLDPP
# Procedure, shortened: as §1
# SPDEF = target: T9, SPDEF (Homo sapiens, UniProt O95238 1-335); conditions: protein: recombinant; tags: N-terminal GST; dsDNA, one strand shown
# T9 sequence: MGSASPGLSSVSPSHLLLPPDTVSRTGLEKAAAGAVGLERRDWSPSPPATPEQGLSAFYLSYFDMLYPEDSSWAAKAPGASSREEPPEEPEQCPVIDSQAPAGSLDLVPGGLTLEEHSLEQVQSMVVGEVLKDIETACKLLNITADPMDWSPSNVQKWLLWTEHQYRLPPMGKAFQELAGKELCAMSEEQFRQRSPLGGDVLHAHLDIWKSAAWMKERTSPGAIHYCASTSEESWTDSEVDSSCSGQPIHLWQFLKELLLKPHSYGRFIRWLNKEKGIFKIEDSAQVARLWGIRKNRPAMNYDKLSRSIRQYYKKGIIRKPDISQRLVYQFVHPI
# Procedure, shortened: as §1
sequence,measurement,setting,value
TGGATC,binding signal,ELK1,"1.01 fold enrichment (6-mer frequency, TF over GST control)"
same,binding signal,ERG,"1.02 fold enrichment (6-mer frequency, TF over GST control)"
same,binding signal,EHF,"1 fold enrichment (6-mer frequency, TF over GST control)"
same,binding signal,SPI1,"1.03 fold enrichment (6-mer frequency, TF over GST control)"
same,binding signal,ELK3,"1.09 fold enrichment (6-mer frequency, TF over GST control)"
same,binding signal,HSF1,"1.16 fold enrichment (6-mer frequency, TF over GST control)"
same,binding signal,SPIC,"1.11 fold enrichment (6-mer frequency, TF over GST control)"
same,binding signal,ELF4,"1.02 fold enrichment (6-mer frequency, TF over GST control)"
same,binding signal,ETV2,"1.03 fold enrichment (6-mer frequency, TF over GST control)"
same,binding signal,ELF3,"1.06 fold enrichment (6-mer frequency, TF over GST control)"
same,binding signal,CRX,"1.15 fold enrichment (6-mer frequency, TF over GST control)"
same,binding signal,ETV1,"1.01 fold enrichment (6-mer frequency, TF over GST control)"
same,binding signal,ETV3L,"1.12 fold enrichment (6-mer frequency, TF over GST control)"
same,binding signal,SPDEF,"1.09 fold enrichment (6-mer frequency, TF over GST control)"
